What is called AC50 is the concentration at which the activity in the assay is half-maximal. As a reminder, the IC50 is the concentration at which inhibition is half-maximal. As usually defined, the viability is a read-out of living cells in per cent, often relative to untreated cells.

Molecules are shown by their SMILES. Records with an inconclusive call do not appear. Calls of active or inactive are those of the source.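 The calls were made as follows, unless noted: active = normalized viability below 100% at a tested concentration; inactive = the rest.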

Data on 4 molecules can be found in PubChem BioAssay.

Assay [1] can be described thus: growth inhibition of DIPG glioma cells, dose response, cell-based, SU-DIPG-XVII, MIPE5.0, CellTiter-Glo, qHTS (AID 1347060; cut-off not given, nearly all actives have AC50 up to about 26 µM;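 as to AC50: cells exposed to compound for 48 hours before viability readout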). As to conditions: SU-DIPG-XVII viability, CellTiter-Glo ATP luminescence. (In general: Cellular ATP, detected with luciferase, serves as a proxy for viable cell number.)
A short description of assay [2]: growth inhibition of DIPG glioma cells, dose response, cell-based, SU-DIPG-XIII, MIPE4.0, CellTiter-Glo, qHTS (AID 1347061; cut-off not given, nearly all actives have AC50 up to about 37 µM;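 also: cells exposed to compound for 48 hours before readout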). As to conditions: SU-DIPG-XIII viability, CellTiter-Glo ATP luminescence.
A short description of assay [3]: SU-DIPG-VI glioma cell viability, MIPE4.0 library, CellTiter-Glo luminescence, qHTS (AID 1347066; cut-off not given, nearly all actives have AC50 up to about 30 µM;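 also: cells exposed to compound for 48 hours before readout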). Particulars: CellTiter-Glo ATP luminescence.
The nature of assay [4]: SU-DIPG-XXV glioma cell viability, MIPE5.0 library, qHTS (AID 1347068; cut-off not given, nearly all actives have IC50 up to about 30 µM;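 as to IC50: cells exposed to compound for 48 hours before viability readout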). A general note: qHTS replaces the single test concentration by a dilution series.
A short description of assay [5]: growth inhibition of DIPG glioma cells, dose response, cell-based, JHH-DIPG-1, MIPE4.0, CellTiter-Glo, qHTS (AID 1347062; cut-off not given, nearly all actives have AC50 up to about 27 µM;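 also: cells exposed to compound for two days before readout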). Particulars: JHH-DIPG-1 viability, CellTiter-Glo ATP luminescence.
A short description of assay [6]: growth inhibition of DIPG glioma cells, dose response, cell-based, SU-DIPG-IV, MIPE4.0, CellTiter-Glo, qHTS (AID 1347063; cut-off not given, nearly all actives have AC50 up to about 30 µM;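 also: compound exposure lasted 48 hours before the viability readout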). Particulars: SU-DIPG-IV viability, CellTiter-Glo ATP luminescence.
The nature of assay [7]: growth inhibition of DIPG glioma cells, dose response, cell-based, SU-DIPG-XIII, MIPE5.0, CellTiter-Glo, qHTS (AID 1347064; cut-off not given, nearly all actives have AC50 up to about 23 µM;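 as to AC50: cells exposed to compound for 48 hours before the viability read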). Particulars: SU-DIPG-XIII viability, CellTiter-Glo ATP luminescence.
The nature of assay [8]: viability loss in pontine glioma line – cell-based, SU-DIPG-XXV, MIPE5.0, CellTiter-Glo, qHTS, dose response (AID 1347065; cut-off not given, nearly all actives have AC50 up to about 26 µM;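 also: cells exposed to compound for 48 hours before ATP readout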). Particulars: CellTiter-Glo ATP luminescence.
Assay [9] is described as follows: JHH-DIPG-1 glioma cell viability, MIPE5.0 library, CellTiter-Glo luminescence, qHTS (AID 1347067; cut-off not given, nearly all actives have AC50 up to about 26 µM;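 also: cells exposed to compound for 48 hours before readout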). Particulars: JHH-DIPG-1 glioma viability, CellTiter-Glo ATP luminescence.
Assay [10] in a line: sensitizers of A549 cells to miR-34 induction, primary screen, imaging, A549 dox-inducible miR-34, nuclei and caspase counts (AID 1347080;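 active = compounds whose cell count with miR-34 switched on is under 0.7 times the count with it off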). Particulars: A549 miR-34 inducible, Hoechst nuclei count, 48 h.
Assay [11] is described as follows: survival rescue of mitochondrial mutant cells in low glucose, primary screen, MELAS cybrids, Rieske KO mouse fibroblasts, CellTiter-Glo (AID 1508586;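 active = mean z-score across replicates of 1.96 or higher in either the MELAS or the Rieske mutant cell line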;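 also: z relative to plate mean and SD of compound and empty wells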).
The nature of assay [12]: modifiers of HSF1 nuclear foci, imaging, Selleck Cancer Library (AID 1347162; in the data active = plate-normalised HSF1 focus index below about 0.46). Particulars: human cells, at 10 µM; SSMD: measured here: HSF1 foci SSMD mean; cell count: measured here: cell number; plate-normalised HSF1 focus index: stronger effect = lower value.
A short description of assay [13]: ovarian cancer cell viability with rucaparib, profiling panel, oncology-focused library, rucaparib conditional (AID 1508598). Particulars: patient-derived ovarian cancer cells, CellTiter-Glo viability, 144 h, stronger effect = lower value.
[14] abbreviates: stronger effect = lower value, cell number ratio, induced over uninduced.
[15] abbreviates: measured here: relative caspase fold change +Dox/-Dox.
The mark [16] stands for this setting: measured here: total cells with miR-34 induction, stronger effect = lower value.
Setting [17] is: measured here: total cells without miR-34 induction.
[18] abbreviates: MELAS cybrid survival, CellTiter-Glo 48 h, stronger effect = higher value.
Where [19] appears, read: Rieske KO mouse fibroblast survival, CellTiter-Glo 72 h.

With `CC[C@H](C)n1cc(C)c2c(C(=O)NCc3c(C)cc(C)[nH]c3=O)cc(-c3ccc(N4CCNCC4)nc3)cc21`, the molecule was called inactive in [1]. The AC50 in assay [2] is 14.8 µM (active); in assay [3], 23.5 µM (active). In addition, the IC50 in assay [4] is 20.9 µM (active).
For the molecule `C/C(=N\NC(=S)N1CCC1)c1ccccn1`, the half-maximal activity concentration (AC50) in assay [1] was 9.34 nM (active); in [5], 1.48 µM (active); in assay [6], 10.5 nM (active); in assay [7] it was 23.5 nM (active); in assay [8], 0.0132 µM (active); in assay [3], 9.35 µM (active).
With `Cc1ccc(NC(=O)C2(c3ccc4c(c3)OC(F)(F)O4)CC2)nc1-c1cccc(C(=O)O)c1`, the result in assay [1], in assay [7], in assay [8], in assay [9] and in assay [4] was inactive. The AC50 is 0.0833 µM (active) in assay [5], 118 nM (active) in [6] and 1.18 µM (active) in assay [3]. Further, the fold change is 0.92 (inactive) in assay [10] (setting [14]) and 0.757 in [10] (setting [15]). The cell count in assay [10] (setting [16]) came out at 8150; in assay [10] (setting [17]) it was 8860. Further, the values for the z-score in assay [11] (setting [18]) and in assay [11] (setting [19]) were -0.25 (inactive) and -0.226, respectively.
As to `CNC(=O)c1cc(Oc2ccc(NC(=O)Nc3cc(C(C)(C)C)nn3-c3ccc4ncccc4c3)c(F)c2)ccn1`, the AC50 in assay [1] is 5900 nM (active); in [5] it was 7.43 µM (active); in assay [6] it was 8330 nM (active); in assay [7] it was 66.1 nM (active); in [8], 9.34 µM (active); in [9], 5.9 µM (active). In assay [3], the molecule was called inactive. Moreover, in assay [4], the IC50 was 20.9 µM (active). Further, the fold change is 0.963 (inactive) in assay [10] (setting [14]) and 0.469 in assay [10] (setting [15]). Further, the cell count in [10] (setting [16]) amounted to 608; in [10] (setting [17]), 632; in [12], 6970. In assay [12], the SSMD worked out at 0.0864. Moreover, the plate-normalised HSF1 focus index in assay [12] was 1.01 (inactive). Besides, the z-score in assay [11] (setting [18]) was 3.18 (active); in assay [11] (setting [19]), 0.93. Also, the viability is 112% (inactive) in [13] (at 0.000305 µM, OCI-C5x cells, with rucaparib 10 µM, 100% = cells with rucaparib alone); 112% (inactive) in [13] (at 0.000305 µM, OCI-C5x cells, without rucaparib); 103% (inactive) in [13] (at 0.000305 µM, OCI-P5x cells, with rucaparib 20 µM, 100% = cells with rucaparib alone); 108% (inactive) in assay [13] (at 0.000305 µM, OCI-P5x cells, without rucaparib); 102% (inactive) in assay [13] (at 0.00122 µM, OCI-C5x cells, with rucaparib 10 µM, 100% = cells with rucaparib alone); 117% (inactive) in [13] (at 0.00122 µM, OCI-C5x cells, without rucaparib). Moreover, the viability in [13] (at 0.00122 µM, OCI-P5x cells, with rucaparib 20 µM, 100% = cells with rucaparib alone) is 110% (inactive); in assay [13] (at 0.00122 µM, OCI-P5x cells, without rucaparib), 103% (inactive); in assay [13] (at 0.00488 µM, OCI-C5x cells, with rucaparib 10 µM, 100% = cells with rucaparib alone), 108% (inactive); in assay [13] (at 0.00488 µM, OCI-C5x cells, without rucaparib), 116% (inactive); in [13] (at 0.00488 µM, OCI-P5x cells, with rucaparib 20 µM, 100% = cells with rucaparib alone), 116% (inactive); in assay [13] (at 0.00488 µM, OCI-P5x cells, without rucaparib), 102% (inactive). Further, the viability in assay [13] (at 0.0195 µM, OCI-C5x cells, with rucaparib 10 µM, 100% = cells with rucaparib alone) was 107% (inactive); in assay [13] (at 0.0195 µM, OCI-C5x cells, without rucaparib) it was 118% (inactive); in assay [13] (at 0.0195 µM, OCI-P5x cells, with rucaparib 20 µM, 100% = cells with rucaparib alone), 110% (inactive); in assay [13] (at 0.0195 µM, OCI-P5x cells, without rucaparib), 97.7% (active); in assay [13] (at 0.0781 µM, OCI-C5x cells, with rucaparib 10 µM, 100% = cells with rucaparib alone), 115% (inactive); in [13] (at 0.0781 µM, OCI-C5x cells, without rucaparib), 113% (inactive). For the same molecule, the viability in assay [13] (at 0.0781 µM, OCI-P5x cells, with rucaparib 20 µM, 100% = cells with rucaparib alone) is 114% (inactive); in [13] (at 0.0781 µM, OCI-P5x cells, without rucaparib), 97.7% (active); in [13] (at 0.313 µM, OCI-C5x cells, with rucaparib 10 µM, 100% = cells with rucaparib alone) it was 96.9% (active); in assay [13] (at 0.313 µM, OCI-C5x cells, without rucaparib), 105% (inactive); in [13] (at 0.313 µM, OCI-P5x cells, with rucaparib 20 µM, 100% = cells with rucaparib alone), 120% (inactive); in assay [13] (at 0.313 µM, OCI-P5x cells, without rucaparib), 96.4% (active). Besides, the viability is 77.5% (active) in assay [13] (at 1.25 µM, OCI-C5x cells, with rucaparib 10 µM, 100% = cells with rucaparib alone); 96.1% (active) in assay [13] (at 1.25 µM, OCI-C5x cells, without rucaparib); 29.9% (active) in [13] (at 1.25 µM, OCI-P5x cells, with rucaparib 20 µM, 100% = cells with rucaparib alone); 97.7% (active) in assay [13] (at 1.25 µM, OCI-P5x cells, without rucaparib); 9.96% (active) in [13] (at 5 µM, OCI-C5x cells, with rucaparib 10 µM, 100% = cells with rucaparib alone); 8.93% (active) in assay [13] (at 5 µM, OCI-C5x cells, without rucaparib). For the same molecule, the viability is 17.1% (active) in [13] (at 5 µM, OCI-P5x cells, with rucaparib 20 µM, 100% = cells with rucaparib alone) and 4.51% (active) in [13] (at 5 µM, OCI-P5x cells, without rucaparib).
